{
  "source": "paper PMC8384837",
  "about": "“Expanding the binding specificity for RNA recognition by a PUF domain”",
  "experiment_in_all_cases": "yeast three-hybrid, YBZ-1, SC-Leu-His + 0.5 mM 3-AT, 4 days",
  "settings_in_all_cases": "tags: N-Gal4 AD-HA kept; label: inside an RPR1-promoter hybrid RNA with tandem MS2 sites; ssRNA",
  "key": {"PUM1 PUF domain R6-RFI": {"target": "T1, PUM1 PUF domain R6-RFI (Homo sapiens, UniProt Q14671 828-1176, N1043R;Y1044F;Q1047I)", "T1 sequence": "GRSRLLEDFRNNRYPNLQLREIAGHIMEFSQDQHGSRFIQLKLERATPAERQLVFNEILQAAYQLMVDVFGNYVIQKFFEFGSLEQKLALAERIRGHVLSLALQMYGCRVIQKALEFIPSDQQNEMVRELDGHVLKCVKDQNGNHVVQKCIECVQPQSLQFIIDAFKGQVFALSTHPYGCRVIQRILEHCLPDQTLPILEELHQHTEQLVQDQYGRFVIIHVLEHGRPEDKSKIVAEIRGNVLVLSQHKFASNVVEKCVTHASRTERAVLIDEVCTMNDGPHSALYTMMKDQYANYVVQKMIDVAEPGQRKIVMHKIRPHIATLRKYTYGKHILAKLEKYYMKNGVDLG", "in_short": "(§1)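 The interaction score is the log change in variant frequency from input to selection. Scores were computed in log2 with a pseudocount of 1 for absent variants, using Illumina sequencing of PCR-amplified repeat regions. The input came from four days on SC-Leu and the selection from four days on SC-Leu-His + 0.5 mM 3-AT. The cells were strain YBZ-1 (LexA–MS2 coat fusion, HIS3 reporter) co-expressing Pumilio-1 PUF domain libraries and matching RNA elements from a centromeric plasmid.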"}, "PUM1 PUF domain R5-RNC": {"target": "PUM1 PUF domain R5-RNC (Homo sapiens, UniProt Q14671 828-1176, C1007R;R1008N;Q1011C)", "in_short": "as §1"}, "PUM1 PUF domain R6-GYM": {"target": "T2, PUM1 PUF domain R6-GYM (Homo sapiens, UniProt Q14671 828-1176, N1043G;Q1047M)", "T2 sequence": "T1 sequence with R216G, F217Y, I220M", "in_short": "as §1"}, "PUM1 PUF domain R5-RKT": {"target": "PUM1 PUF domain R5-RKT (Homo sapiens, UniProt Q14671 828-1176, C1007R;R1008K;Q1011T)", "in_short": "as §1"}, "PUM1 PUF domain R2-CYP": {"target": "PUM1 PUF domain R2-CYP (Homo sapiens, UniProt Q14671 828-1176, N899C;Q903P)", "in_short": "as §1"}, "PUM1 PUF domain R2-RRS": {"target": "PUM1 PUF domain R2-RRS (Homo sapiens, UniProt Q14671 828-1176, N899R;Y900R;Q903S)", "in_short": "as §1"}, "PUM1 PUF domain R4-SHF": {"target": "PUM1 PUF domain R4-SHF (Homo sapiens, UniProt Q14671 828-1176, N971S;Q975F)", "in_short": "as §1"}, "PUM1 PUF domain R7-GTS": {"target": "PUM1 PUF domain R7-GTS (Homo sapiens, UniProt Q14671 828-1176, S1079G;N1080T;E1083S)", "in_short": "as §1"}, "PUM1 PUF domain R5-SNN": {"target": "PUM1 PUF domain R5-SNN (Homo sapiens, UniProt Q14671 828-1176, C1007S;R1008N;Q1011N)", "in_short": "as §1"}},
  "note": "Changes are numbered by the printed parent chain.",
  "data": [
    {"sequence": "GGCUAGAACUAGUGGAUCCCCCGGCGCCCGGCGGCUCGAGCCCGGGUAAGUGUAAAUAGUCUGCAUGCCGCCGGGCGCCAUGCCUGCAGGUCGACUCUAGAAAACAUG", "values": [
      {"measurement": "binding signal", "setting": "PUM1 PUF domain R6-RFI", "result": "2.68 log2 enrichment (interaction score)"},
      {"measurement": "binding signal", "setting": "PUM1 PUF domain R5-RNC", "result": "1.15 log2 enrichment (interaction score)"},
      {"measurement": "binding signal", "setting": "PUM1 PUF domain R6-GYM", "result": "3.33 log2 enrichment (interaction score)"}
    ]},
    {"sequence": "GGCUAGAACUAGUGGAUCCCCCGGCGCCCGGCGGCUCGAGCCCGGGUAAGUGUCAAUAGUCUGCAUGCCGCCGGGCGCCAUGCCUGCAGGUCGACUCUAGAAAACAUG", "values": [
      {"measurement": "binding signal", "setting": "PUM1 PUF domain R5-RKT", "result": "2.84 log2 enrichment (interaction score)"},
      {"measurement": "binding signal", "setting": "PUM1 PUF domain R5-RNC", "result": "3.93 log2 enrichment (interaction score)"}
    ]},
    {"sequence": "GGCUAGAACUAGUGGAUCCCCCGGCGCCCGGCGGCUCGAGCCCGGGUAAGUGUAAAGAGUCUGCAUGCCGCCGGGCGCCAUGCCUGCAGGUCGACUCUAGAAAACAUG", "values": [
      {"measurement": "binding signal", "setting": "PUM1 PUF domain R2-CYP", "result": "2.3 log2 enrichment (interaction score)"},
      {"measurement": "binding signal", "setting": "PUM1 PUF domain R2-RRS", "result": "2.87 log2 enrichment (interaction score)"}
    ]},
    {"sequence": "GGCUAGAACUAGUGGAUCCCCCGGCGCCCGGCGGCUCGAGCCCGGGUAAGUGUAAAAAGUCUGCAUGCCGCCGGGCGCCAUGCCUGCAGGUCGACUCUAGAAAACAUG", "values": [
      {"measurement": "binding signal", "setting": "PUM1 PUF domain R2-CYP", "result": "5.81 log2 enrichment (interaction score)"},
      {"measurement": "binding signal", "setting": "PUM1 PUF domain R2-RRS", "result": "1.22 log2 enrichment (interaction score)"}
    ]},
    {"sequence": "GGCUAGAACUAGUGGAUCCCCCGGCGCCCGGCGGCUCGAGCCCGGGUAAGUGUACAUAGUCUGCAUGCCGCCGGGCGCCAUGCCUGCAGGUCGACUCUAGAAAACAUG", "values": [
      {"measurement": "binding signal", "setting": "PUM1 PUF domain R4-SHF", "result": "5.41 log2 enrichment (interaction score)"}
    ]},
    {"sequence": "GGCUAGAACUAGUGGAUCCCCCGGCGCCCGGCGGCUCGAGCCCGGGUAAGUUUAAAUAGUCUGCAUGCCGCCGGGCGCCAUGCCUGCAGGUCGACUCUAGAAAACAUG", "values": [
      {"measurement": "binding signal", "setting": "PUM1 PUF domain R7-GTS", "result": "2.61 log2 enrichment (interaction score)"}
    ]},
    {"sequence": "GGCUAGAACUAGUGGAUCCCCCGGCGCCCGGCGGCUCGAGCCCGGGUAAGUGUUAAUAGUCUGCAUGCCGCCGGGCGCCAUGCCUGCAGGUCGACUCUAGAAAACAUG", "values": [
      {"measurement": "binding signal", "setting": "PUM1 PUF domain R5-SNN", "result": "4.07 log2 enrichment (interaction score)"}
    ]}
  ]
}
